How the values were obtained:
Assay in all cases: DAPPL (digital affinity profiling via proximity ligation, sequencing); 10 mM Tris-HCl pH 7.5, 50 mM NaCl, 1 mM DTT, 4% glycerol, room temperature, 30 min; GST-TFs on glutathione beads, 16-mer random dsDNA library, 0.1% formaldehyde crosslink after washing; high values mean tight binding
FEV = target: T1, FEV (Homo sapiens, UniProt Q99581 1-238); conditions: protein: recombinant; tags: N-terminal GST; dsDNA, one strand shown
T1 sequence: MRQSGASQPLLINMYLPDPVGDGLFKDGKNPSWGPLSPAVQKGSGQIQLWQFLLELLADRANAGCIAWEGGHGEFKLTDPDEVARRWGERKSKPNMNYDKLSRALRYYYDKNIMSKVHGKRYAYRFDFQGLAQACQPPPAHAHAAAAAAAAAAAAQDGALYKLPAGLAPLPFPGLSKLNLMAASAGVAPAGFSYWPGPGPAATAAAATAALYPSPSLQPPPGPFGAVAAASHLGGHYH
Method in brief: (§1)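 In yeast, human transcription factors were expressed with a GST fusion, then pulled down on glutathione beads and given DNA barcodes. Pooled with a tag-only sample, they were exposed to 200 nmole of a 16-mer random double-stranded DNA library (Tris/NaCl/DTT/glycerol buffer, room temperature, 30 min), washed, crosslinked with 0.1% formaldehyde, proximity-ligated using BsaI/T4 ligase for 1 h at 37 °C, PCR-amplified and read on an Illumina NextSeq500. Each hexamer's frequency of reads for a factor, divided by the matching frequency for the tag-only sample, gives the binding signal.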

ETV5 = ETV5 (Homo sapiens, UniProt P41161 1-510); conditions: protein: recombinant; tags: N-terminal GST; dsDNA, one strand shown
ETV5, sequence (P41161 whole entry): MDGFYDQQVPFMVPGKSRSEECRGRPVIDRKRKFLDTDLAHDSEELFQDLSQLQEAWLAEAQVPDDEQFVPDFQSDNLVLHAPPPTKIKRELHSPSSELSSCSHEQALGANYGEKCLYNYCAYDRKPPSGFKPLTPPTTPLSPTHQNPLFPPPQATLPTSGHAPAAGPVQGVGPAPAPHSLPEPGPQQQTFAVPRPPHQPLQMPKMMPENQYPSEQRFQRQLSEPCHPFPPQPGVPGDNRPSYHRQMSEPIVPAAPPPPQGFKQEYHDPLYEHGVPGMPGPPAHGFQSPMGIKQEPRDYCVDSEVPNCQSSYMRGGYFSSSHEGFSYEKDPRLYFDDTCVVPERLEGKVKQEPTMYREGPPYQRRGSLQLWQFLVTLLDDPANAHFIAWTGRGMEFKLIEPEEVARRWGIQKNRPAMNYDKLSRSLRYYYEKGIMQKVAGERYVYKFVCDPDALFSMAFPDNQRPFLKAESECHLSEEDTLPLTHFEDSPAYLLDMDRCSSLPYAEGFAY
Method in brief: as §1

HSF1 = HSF1 (Homo sapiens, UniProt Q00613 1-529); conditions: protein: recombinant; tags: N-terminal GST; chain copies: 3; dsDNA, one strand shown
HSF1, sequence (Q00613 whole entry): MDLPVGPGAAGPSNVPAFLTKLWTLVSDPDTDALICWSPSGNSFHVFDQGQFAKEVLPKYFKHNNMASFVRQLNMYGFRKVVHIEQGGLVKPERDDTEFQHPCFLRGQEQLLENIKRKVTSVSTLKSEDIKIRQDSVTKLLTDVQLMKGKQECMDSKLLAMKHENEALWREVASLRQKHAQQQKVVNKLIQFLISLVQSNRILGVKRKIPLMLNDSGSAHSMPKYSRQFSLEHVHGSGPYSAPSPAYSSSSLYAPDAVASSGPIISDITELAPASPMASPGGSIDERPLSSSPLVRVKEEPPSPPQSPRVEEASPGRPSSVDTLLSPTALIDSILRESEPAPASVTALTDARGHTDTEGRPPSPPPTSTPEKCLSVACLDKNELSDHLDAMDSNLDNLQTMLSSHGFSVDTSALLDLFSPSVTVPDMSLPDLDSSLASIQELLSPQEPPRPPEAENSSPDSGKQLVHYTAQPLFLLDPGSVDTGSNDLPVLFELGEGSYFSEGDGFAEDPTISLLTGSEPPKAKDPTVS
Method in brief: as §1

SPIC = target: T2, SPIC (Homo sapiens, UniProt Q8N5J4 1-248); conditions: protein: recombinant; tags: N-terminal GST; dsDNA, one strand shown
T2 sequence: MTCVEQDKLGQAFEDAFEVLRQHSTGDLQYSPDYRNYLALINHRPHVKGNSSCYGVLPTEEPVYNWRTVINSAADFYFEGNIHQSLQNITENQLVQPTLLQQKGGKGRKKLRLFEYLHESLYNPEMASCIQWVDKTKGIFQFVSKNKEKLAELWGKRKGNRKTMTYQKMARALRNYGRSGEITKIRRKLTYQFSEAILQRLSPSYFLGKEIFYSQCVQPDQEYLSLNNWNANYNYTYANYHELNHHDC
Method in brief: as §1

ELF4 = ELF4 (Homo sapiens, UniProt Q99607 1-663); conditions: protein: recombinant; tags: N-terminal GST; dsDNA, one strand shown
ELF4, sequence (Q99607 whole entry): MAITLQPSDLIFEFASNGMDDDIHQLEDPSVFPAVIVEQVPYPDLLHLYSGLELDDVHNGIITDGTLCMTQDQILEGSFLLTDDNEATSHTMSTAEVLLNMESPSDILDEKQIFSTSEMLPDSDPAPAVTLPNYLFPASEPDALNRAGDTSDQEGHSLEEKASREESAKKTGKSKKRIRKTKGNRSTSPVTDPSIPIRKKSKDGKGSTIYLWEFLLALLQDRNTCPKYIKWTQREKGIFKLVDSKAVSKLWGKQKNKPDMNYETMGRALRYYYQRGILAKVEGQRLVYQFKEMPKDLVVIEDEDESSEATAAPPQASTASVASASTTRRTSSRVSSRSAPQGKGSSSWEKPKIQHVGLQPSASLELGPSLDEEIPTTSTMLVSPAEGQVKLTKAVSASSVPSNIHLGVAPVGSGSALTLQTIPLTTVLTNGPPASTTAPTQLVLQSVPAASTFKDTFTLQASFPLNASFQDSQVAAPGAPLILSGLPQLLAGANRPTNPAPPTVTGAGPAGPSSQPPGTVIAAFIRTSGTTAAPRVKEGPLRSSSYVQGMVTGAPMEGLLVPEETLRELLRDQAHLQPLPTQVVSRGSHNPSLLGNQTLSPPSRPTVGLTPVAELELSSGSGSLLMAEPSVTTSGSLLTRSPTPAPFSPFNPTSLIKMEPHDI
Method in brief: as §1

ELK4 = target: T3, ELK4 (Homo sapiens, UniProt P28324-2 1-405); conditions: protein: recombinant; tags: N-terminal GST; dsDNA, one strand shown
T3 sequence: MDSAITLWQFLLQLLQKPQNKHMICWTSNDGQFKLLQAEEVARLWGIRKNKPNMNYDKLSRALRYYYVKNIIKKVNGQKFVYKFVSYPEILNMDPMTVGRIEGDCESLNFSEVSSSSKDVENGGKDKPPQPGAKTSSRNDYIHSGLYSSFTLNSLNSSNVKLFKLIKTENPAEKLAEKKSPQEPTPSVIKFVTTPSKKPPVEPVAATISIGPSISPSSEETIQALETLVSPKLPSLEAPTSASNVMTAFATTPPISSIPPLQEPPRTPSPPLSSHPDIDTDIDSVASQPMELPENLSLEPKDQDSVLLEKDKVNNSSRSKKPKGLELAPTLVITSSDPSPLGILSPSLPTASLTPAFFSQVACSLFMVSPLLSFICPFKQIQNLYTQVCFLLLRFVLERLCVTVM
Method in brief: as §1

ETV2 = target: T4, ETV2 (Homo sapiens, UniProt O00321 1-342); conditions: protein: recombinant; tags: N-terminal GST; dsDNA, one strand shown
T4 sequence: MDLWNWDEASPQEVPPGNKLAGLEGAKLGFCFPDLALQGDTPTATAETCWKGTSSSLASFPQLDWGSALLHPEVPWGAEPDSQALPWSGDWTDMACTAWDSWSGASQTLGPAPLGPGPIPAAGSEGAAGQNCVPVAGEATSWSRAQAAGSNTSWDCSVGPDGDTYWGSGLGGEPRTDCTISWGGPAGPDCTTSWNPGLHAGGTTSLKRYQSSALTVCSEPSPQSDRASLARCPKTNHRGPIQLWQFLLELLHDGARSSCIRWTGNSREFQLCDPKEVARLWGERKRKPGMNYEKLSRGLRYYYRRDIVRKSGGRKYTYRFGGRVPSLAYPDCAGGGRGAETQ
Method in brief: as §1

ELF3 = target: T5, ELF3 (Homo sapiens, UniProt P78545 1-371); conditions: protein: recombinant; tags: N-terminal GST; dsDNA, one strand shown
T5 sequence: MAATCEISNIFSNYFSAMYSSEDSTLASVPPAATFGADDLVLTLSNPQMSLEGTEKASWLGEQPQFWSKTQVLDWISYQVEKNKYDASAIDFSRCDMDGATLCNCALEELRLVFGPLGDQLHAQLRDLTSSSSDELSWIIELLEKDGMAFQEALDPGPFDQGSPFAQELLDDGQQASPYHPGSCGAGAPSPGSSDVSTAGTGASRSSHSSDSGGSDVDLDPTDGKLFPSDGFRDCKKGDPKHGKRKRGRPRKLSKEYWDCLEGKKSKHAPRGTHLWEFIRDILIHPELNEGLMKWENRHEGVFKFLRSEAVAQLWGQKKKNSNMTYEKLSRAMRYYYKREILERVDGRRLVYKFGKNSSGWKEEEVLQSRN
Method in brief: as §1

CRX = CRX (Homo sapiens, UniProt O43186 1-299); conditions: protein: recombinant; tags: N-terminal GST; dsDNA, one strand shown
CRX, sequence (O43186 whole entry): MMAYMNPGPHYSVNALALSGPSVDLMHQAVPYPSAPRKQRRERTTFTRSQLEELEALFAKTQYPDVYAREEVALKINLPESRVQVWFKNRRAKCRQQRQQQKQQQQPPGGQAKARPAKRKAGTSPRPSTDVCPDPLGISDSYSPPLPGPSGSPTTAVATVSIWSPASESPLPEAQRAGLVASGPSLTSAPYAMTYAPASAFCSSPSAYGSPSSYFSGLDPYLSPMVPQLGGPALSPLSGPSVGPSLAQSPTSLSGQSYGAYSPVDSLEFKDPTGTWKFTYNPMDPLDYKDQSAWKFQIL
Method in brief: as §1

ETV1 = ETV1 (Homo sapiens, UniProt P50549 1-477); conditions: protein: recombinant; tags: N-terminal GST; dsDNA, one strand shown
ETV1, sequence (P50549 whole entry): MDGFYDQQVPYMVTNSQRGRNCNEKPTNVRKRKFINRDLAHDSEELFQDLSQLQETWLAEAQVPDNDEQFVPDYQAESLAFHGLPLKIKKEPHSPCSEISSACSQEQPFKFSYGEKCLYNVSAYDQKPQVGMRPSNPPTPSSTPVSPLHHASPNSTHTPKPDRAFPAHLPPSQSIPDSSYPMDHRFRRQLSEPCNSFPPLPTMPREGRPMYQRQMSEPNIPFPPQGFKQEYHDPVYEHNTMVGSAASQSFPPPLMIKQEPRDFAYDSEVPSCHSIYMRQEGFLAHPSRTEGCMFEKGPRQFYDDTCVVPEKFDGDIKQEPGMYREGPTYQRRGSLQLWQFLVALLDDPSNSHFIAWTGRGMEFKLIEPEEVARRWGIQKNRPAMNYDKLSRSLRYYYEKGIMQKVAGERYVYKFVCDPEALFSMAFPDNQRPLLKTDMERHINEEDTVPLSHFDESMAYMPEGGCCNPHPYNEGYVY
Method in brief: as §1

ERF = target: T6, ERF (Homo sapiens, UniProt P50548 1-548); conditions: protein: recombinant; tags: N-terminal GST; dsDNA, one strand shown
T6 sequence: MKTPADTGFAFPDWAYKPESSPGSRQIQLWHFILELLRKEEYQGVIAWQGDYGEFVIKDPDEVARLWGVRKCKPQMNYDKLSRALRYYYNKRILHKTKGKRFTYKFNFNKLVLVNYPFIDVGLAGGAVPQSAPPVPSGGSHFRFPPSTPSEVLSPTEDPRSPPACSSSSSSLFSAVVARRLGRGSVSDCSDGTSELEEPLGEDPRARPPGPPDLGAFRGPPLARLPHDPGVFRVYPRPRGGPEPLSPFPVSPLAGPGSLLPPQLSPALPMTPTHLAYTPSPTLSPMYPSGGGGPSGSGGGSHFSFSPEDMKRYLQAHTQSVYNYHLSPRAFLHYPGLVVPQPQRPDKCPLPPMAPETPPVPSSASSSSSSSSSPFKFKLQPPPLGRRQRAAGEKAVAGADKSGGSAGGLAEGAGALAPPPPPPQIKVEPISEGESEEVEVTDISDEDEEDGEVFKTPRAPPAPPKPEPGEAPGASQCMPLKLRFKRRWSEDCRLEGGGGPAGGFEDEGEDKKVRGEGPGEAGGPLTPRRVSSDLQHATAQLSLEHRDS
Method in brief: as §1

ETV3L = target: T7, ETV3L (Homo sapiens, UniProt Q6ZN32 1-361); conditions: protein: recombinant; tags: N-terminal GST; dsDNA, one strand shown
T7 sequence: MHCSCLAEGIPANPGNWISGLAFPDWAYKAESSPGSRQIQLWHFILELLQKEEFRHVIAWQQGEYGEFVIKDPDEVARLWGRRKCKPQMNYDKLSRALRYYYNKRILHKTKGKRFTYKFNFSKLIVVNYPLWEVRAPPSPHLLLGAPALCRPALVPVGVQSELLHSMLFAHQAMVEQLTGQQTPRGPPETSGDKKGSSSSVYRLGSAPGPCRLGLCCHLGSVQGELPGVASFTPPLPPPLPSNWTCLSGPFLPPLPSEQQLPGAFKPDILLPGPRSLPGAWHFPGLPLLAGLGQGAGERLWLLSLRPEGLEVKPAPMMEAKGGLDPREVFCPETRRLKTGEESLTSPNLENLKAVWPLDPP
Method in brief: as §1

ETS2 = target: T8, ETS2 (Homo sapiens, UniProt P15036 1-469); conditions: protein: recombinant; tags: N-terminal GST; dsDNA, one strand shown
T8 sequence: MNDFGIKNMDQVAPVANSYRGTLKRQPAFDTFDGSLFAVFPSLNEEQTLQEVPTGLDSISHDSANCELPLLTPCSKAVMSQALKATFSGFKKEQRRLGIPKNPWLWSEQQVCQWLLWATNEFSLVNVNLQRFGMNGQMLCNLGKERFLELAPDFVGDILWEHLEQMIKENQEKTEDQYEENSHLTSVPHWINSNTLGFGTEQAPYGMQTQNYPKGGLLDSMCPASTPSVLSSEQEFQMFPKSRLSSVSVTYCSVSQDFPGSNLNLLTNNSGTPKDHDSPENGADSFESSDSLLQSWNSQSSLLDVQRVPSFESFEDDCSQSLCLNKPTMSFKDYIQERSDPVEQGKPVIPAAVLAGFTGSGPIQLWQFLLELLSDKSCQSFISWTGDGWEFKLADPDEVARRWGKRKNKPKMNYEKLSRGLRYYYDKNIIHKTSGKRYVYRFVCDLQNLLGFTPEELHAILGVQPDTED
Method in brief: as §1

SPDEF = target: T9, SPDEF (Homo sapiens, UniProt O95238 1-335); conditions: protein: recombinant; tags: N-terminal GST; dsDNA, one strand shown
T9 sequence: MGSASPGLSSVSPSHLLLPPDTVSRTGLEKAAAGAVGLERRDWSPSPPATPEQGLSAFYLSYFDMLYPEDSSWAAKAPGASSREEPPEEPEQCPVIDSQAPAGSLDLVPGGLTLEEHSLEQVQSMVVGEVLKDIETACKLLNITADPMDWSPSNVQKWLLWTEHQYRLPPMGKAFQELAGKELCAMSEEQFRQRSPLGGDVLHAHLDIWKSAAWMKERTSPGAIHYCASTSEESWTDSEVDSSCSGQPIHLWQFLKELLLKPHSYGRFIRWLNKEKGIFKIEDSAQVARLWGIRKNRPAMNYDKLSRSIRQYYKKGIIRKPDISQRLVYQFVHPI
Method in brief: as §1

ETV7 = target: T10, ETV7 (Homo sapiens, UniProt Q9Y603 1-341); conditions: protein: recombinant; tags: N-terminal GST; dsDNA, one strand shown
T10 sequence: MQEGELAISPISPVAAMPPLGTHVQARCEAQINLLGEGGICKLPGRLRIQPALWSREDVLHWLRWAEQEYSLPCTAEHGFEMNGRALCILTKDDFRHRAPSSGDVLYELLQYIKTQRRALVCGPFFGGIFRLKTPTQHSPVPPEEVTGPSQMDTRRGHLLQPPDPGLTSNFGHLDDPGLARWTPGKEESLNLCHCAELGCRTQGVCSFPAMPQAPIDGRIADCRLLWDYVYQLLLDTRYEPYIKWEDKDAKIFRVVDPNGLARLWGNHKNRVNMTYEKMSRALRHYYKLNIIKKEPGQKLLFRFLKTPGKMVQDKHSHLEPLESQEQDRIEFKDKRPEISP
Method in brief: as §1

ELF5 = target: T11, ELF5 (Homo sapiens, UniProt Q9UKW6-2 1-255); conditions: protein: recombinant; tags: N-terminal GST; dsDNA, one strand shown
T11 sequence: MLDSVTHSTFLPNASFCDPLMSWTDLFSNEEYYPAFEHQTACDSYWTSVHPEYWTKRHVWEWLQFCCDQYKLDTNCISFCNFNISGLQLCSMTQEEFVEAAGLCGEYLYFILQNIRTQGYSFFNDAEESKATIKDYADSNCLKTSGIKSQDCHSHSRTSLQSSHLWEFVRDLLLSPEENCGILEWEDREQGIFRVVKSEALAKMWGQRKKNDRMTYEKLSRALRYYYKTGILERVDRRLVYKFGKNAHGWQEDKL
Method in brief: as §1

ETV3 = target: T12, ETV3 (Homo sapiens, UniProt P41162-2 1-143); conditions: protein: recombinant; tags: N-terminal GST; dsDNA, one strand shown
T12 sequence: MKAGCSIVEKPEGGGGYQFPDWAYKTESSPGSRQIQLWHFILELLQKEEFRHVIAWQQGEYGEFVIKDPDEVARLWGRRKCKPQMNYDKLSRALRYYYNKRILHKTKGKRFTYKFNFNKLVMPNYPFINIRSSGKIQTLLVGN
Method in brief: as §1

ETV6 = ETV6 (Homo sapiens, UniProt P41212 1-452); conditions: protein: recombinant; tags: N-terminal GST; dsDNA, one strand shown
ETV6, sequence (P41212 whole entry): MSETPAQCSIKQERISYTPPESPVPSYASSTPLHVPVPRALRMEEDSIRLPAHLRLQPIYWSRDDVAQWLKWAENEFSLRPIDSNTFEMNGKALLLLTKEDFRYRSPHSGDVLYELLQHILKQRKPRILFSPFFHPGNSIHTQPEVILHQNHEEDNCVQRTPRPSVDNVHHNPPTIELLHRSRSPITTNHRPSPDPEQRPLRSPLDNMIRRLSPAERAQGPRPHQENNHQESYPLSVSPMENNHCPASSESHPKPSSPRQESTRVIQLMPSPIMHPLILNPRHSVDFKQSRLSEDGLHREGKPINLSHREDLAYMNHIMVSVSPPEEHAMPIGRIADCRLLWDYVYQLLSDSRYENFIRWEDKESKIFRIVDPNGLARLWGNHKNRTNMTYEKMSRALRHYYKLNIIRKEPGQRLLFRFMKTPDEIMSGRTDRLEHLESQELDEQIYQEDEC
Method in brief: as §1

Sequence	binding signal (FEV)	binding signal (ETV5)	binding signal (HSF1)	binding signal (SPIC)	binding signal (ELF4)	binding signal (ELK4)	binding signal (ETV2)	binding signal (ELF3)	binding signal (CRX)	binding signal (ETV1)	binding signal (ERF)	binding signal (ETV3L)	binding signal (ETS2)	binding signal (SPDEF)	binding signal (ETV7)	binding signal (ELF5)	binding signal (ETV3)	binding signal (ETV6)
CTATCT	1.34 fold enrichment (6-mer frequency, TF over GST control)	1.22 fold enrichment (6-mer frequency, TF over GST control)	1.4 fold enrichment (6-mer frequency, TF over GST control)	1.34 fold enrichment (6-mer frequency, TF over GST control)	1.34 fold enrichment (6-mer frequency, TF over GST control)	1.15 fold enrichment (6-mer frequency, TF over GST control)	1.39 fold enrichment (6-mer frequency, TF over GST control)	1.29 fold enrichment (6-mer frequency, TF over GST control)	1.4 fold enrichment (6-mer frequency, TF over GST control)	1.24 fold enrichment (6-mer frequency, TF over GST control)	1.42 fold enrichment (6-mer frequency, TF over GST control)	1.39 fold enrichment (6-mer frequency, TF over GST control)	1.39 fold enrichment (6-mer frequency, TF over GST control)	1.3 fold enrichment (6-mer frequency, TF over GST control)	1.4 fold enrichment (6-mer frequency, TF over GST control)	1.3 fold enrichment (6-mer frequency, TF over GST control)	1.28 fold enrichment (6-mer frequency, TF over GST control)	1.32 fold enrichment (6-mer frequency, TF over GST control)
TATTAC	1.16 fold enrichment (6-mer frequency, TF over GST control)	1.28 fold enrichment (6-mer frequency, TF over GST control)	1.33 fold enrichment (6-mer frequency, TF over GST control)	1.24 fold enrichment (6-mer frequency, TF over GST control)	1.2 fold enrichment (6-mer frequency, TF over GST control)	1.31 fold enrichment (6-mer frequency, TF over GST control)	1.27 fold enrichment (6-mer frequency, TF over GST control)	1.16 fold enrichment (6-mer frequency, TF over GST control)	1.79 fold enrichment (6-mer frequency, TF over GST control)	1.27 fold enrichment (6-mer frequency, TF over GST control)	1.22 fold enrichment (6-mer frequency, TF over GST control)	1.2 fold enrichment (6-mer frequency, TF over GST control)	1.18 fold enrichment (6-mer frequency, TF over GST control)	1.23 fold enrichment (6-mer frequency, TF over GST control)	1.16 fold enrichment (6-mer frequency, TF over GST control)	1.16 fold enrichment (6-mer frequency, TF over GST control)	1.24 fold enrichment (6-mer frequency, TF over GST control)	1.28 fold enrichment (6-mer frequency, TF over GST control)
